This is a sample that favours compounds with a hit; in the whole collection about 1.1% have one here.
MOR-DOR ag = OPRM1-OPRD1 heterodimerization agonism; P35372+P41143; cells, luminescence; activation, % at 9.3 µM; 340,000 compounds, 0.3% hits; in the data active means activation above about 18%;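 further: 0% = vehicle-treated cells and 100% = reference agonist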
Target sequence (P35372 whole entry, looked up): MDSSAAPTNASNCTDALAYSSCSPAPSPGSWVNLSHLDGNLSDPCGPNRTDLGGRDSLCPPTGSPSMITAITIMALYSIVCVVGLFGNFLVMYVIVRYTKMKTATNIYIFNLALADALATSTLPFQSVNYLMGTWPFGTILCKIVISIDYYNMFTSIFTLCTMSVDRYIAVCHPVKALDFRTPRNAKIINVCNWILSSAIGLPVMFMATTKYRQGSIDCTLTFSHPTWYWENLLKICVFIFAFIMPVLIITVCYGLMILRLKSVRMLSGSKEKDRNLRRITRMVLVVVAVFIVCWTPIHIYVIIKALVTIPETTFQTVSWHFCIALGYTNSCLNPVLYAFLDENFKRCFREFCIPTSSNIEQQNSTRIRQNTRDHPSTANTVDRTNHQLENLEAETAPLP
Target sequence (P41143 whole entry, looked up): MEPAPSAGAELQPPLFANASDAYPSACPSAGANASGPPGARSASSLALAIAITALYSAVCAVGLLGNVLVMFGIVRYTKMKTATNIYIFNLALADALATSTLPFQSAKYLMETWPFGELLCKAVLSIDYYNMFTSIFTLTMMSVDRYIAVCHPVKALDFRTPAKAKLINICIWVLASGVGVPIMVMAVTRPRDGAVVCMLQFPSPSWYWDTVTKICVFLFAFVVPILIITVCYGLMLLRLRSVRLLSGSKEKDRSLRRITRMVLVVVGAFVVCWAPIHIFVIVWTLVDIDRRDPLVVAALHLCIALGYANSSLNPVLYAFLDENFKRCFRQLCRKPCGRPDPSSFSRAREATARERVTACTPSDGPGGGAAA
HTR5A ag ctr = counter-screen for OPRM1-OPRD1 agonists: human HTR5A agonism; P47898; HTR5A agonist assay, luminescence, cell-based; activation, % at 9.3 µM; 340,000 compounds, 0.61% hits; in the data active means activation mostly above about 9.5%, no sharp cut-off; inactive means mostly below about 7.6%;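 further: 0% = cells with vehicle only and 100% = reference agonist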
MOR-DOR inv ag = mu-delta opioid heterodimer inverse agonism; P35372+P41143; cell-based MOR-DOR heterodimer luminescence; inhibition, % at 9.3 µM; 340,000 compounds, 0.21% hits; AID 504357; in the data active means inhibition above about 22%, passing the limit was not always enough;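 further: 0% = cells with DMSO and 100% = wells without cells with DMSO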
HTR5A inv ag = counter-screen for OPRM1-OPRD1 inverse agonists: human HTR5A inverse agonism; P47898; HTR5A cell line, luminescence; inhibition, % at 9.3 µM; 340,000 compounds, 0.083% hits; AID 504634; in the data active means inhibition mostly above about 23%, no sharp cut-off; inactive means mostly below about 18%;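 further: 0% = cells with DMSO and 100% = no-cell wells with DMSO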
The depositor's hits bear a star.

SMILES | MOR-DOR ag | HTR5A ag ctr | MOR-DOR inv ag | HTR5A inv ag
O=S(=O)(NCC1(N2CCOCC2)CCCCC1)c1ccc(F)c(F)c1F | 0.2 | 7.4 | -1.0 | -22.3
CC(C)(C)CC(=O)N1CCC(c2nc3c(nnn3Cc3c(F)cccc3Cl)c(=O)[nH]2)CC1 | -1.3 | 10.7* | 8.1 | 27.5
Cc1ccc(NC(=O)CSCC(=O)Nc2cccc(S(=O)(=O)N3CCCCCC3)c2)cc1 | 3.2 | 1.0 | -13.9 | -2.5
O=C(Oc1cccc(C(=S)N2CCOCC2)c1)c1ccc([N+](=O)[O-])cc1[N+](=O)[O-] | 10.0 | 9.4* | -75.0 | -25.0
Cc1ccc(Nc2cc(C)nn2-c2nc(C)cc(=O)[nH]2)cc1 | -9.3 | -7.2 | 54.7* | -2.8
COc1ccc(N2CCN(C3CCCN(C(=O)CCN4CCCCO4)C3)CC2)cc1 (stereo not given) | -1.3 | 1.7 | 6.6 | 11.0
O=C1OCCN1C(=O)[C@H]1[C@H](c2ccc(Cl)cc2)C(c2ccc(F)cc2)=NN1c1ccccc1 | 5.9 | 4.4 | -28.6 | -15.7
CCc1ccc(C(=O)COC(=O)CNC(=O)c2ccc(Br)o2)cc1 | -3.7 | 3.0 | 20.6 | 5.3
COc1ccc(NC(=O)COC(=O)c2cc3c(s2)CCC3)cc1 | -1.1 | 2.3 | 4.0 | -21.5
CCOC(=O)c1ccc(Nc2nc(C)nc3c2nnn3Cc2ccccc2)cc1 | 5.2 | 8.5* | -25.1 | -28.9
CN(c1cccc(NC(=O)c2ccc(Cl)c(S(=O)(=O)N3CCOCC3)c2)c1)S(C)(=O)=O | -0.2 | 2.7 | 0.6 | 20.0
COCCN1C=C2C(=O)C(C)(OC(=O)c3cccs3)C(=O)C=C2C=C1CCCC(=O)OC (stereo not given) | -0.4 | 13.9* | 2.4 | 2.5
CC(=O)c1ccc(N=C2C(=O)Nc3ccccc32)cc1 | -10.6 | -2.4 | 52.9* | 9.0
O=C(Nc1ccc2oc(=O)ccc2c1)c1ccc(-c2ccccc2[N+](=O)[O-])o1 | 27.1* | 13.9* | -143.8 | 5.2
Cc1cccc(-n2ncc3c(NCc4ccc5c(c4)OCO5)ncnc32)c1 | 5.0 | 7.1 | -24.8 | -36.5
COc1ccc(C(=O)/C=C/C(=O)N(CC(=O)NC2CCCCC2)CC2CCCO2)c(O)c1 (stereo not given) | -6.4 | 1.9 | 32.7* | -5.4
CC(C)N=C(NC#N)SCC(=O)NC(C)(C)C | -2.0 | 7.3 | 8.8 | -2.6
Cn1cc(CN2CCC(n3nccc3NC(=O)CCc3ccccc3)CC2)cn1 | -1.2 | 10.4* | 6.6 | -13.2
Nc1ccc2nn(-c3ccccc3)nc2c1 | 10.2 | 11.5* | -51.5 | -31.1
NNS(=O)(=O)c1ccc2c(c1)Cc1cc(S(=O)(=O)NN)ccc1-2 | -3.7 | 11.6* | 17.2 | -44.8
C=CCn1c(SCC(=O)Nc2ccc(C(=O)OC(C)C)cc2)nnc1-c1cccs1 | 3.3 | 9.0* | -18.6 | -17.8
CCC(C)n1c(=O)c(C(=O)Nc2ccccc2S(N)(=O)=O)c(O)c2ccccc21 (stereo not given) | 4.2 | 9.0* | -25.2 | 7.6
C=C[C@H](CC(C)C)N(Cc1ccccc1)S(=O)(=O)N(Cc1ccccc1)[C@@H](C=C)CC(C)C | -7.5 | 0.4 | 42.1* | 31.5*
O=C(CCC1CCCC1)NNC(=O)c1cccc(Cl)c1 | 1.9 | 6.1 | -10.3 | -5.9
CC(C)(CNC(=O)Cc1ccc(NS(=O)(=O)c2cccc(C(F)(F)F)c2)cc1)N1CCOCC1 | 0.2 | 3.2 | -1.5 | -8.9
SMILES | MOR-DOR ag | HTR5A ag ctr | MOR-DOR inv ag | HTR5A inv ag
CCN(CC)C(=O)Cn1c(=O)n(Cc2ccc(F)cc2)c(=O)c2sccc21 | -1.8 | -2.8 | 8.7 | 10.5
COc1ccc(S(=O)(=O)N2CCOC23CCN(S(=O)(=O)c2c(C)cc(C)cc2C)CC3)cc1 | 3.6 | 10.9* | -23.6 | 7.8
CCCOc1ccc(C(=O)NCC(c2cccs2)N(C)C)cc1OC (stereo not given) | 8.0 | -1.5 | -44.0 | 14.5
CC(NC(=O)CSc1nc2ccccc2n1C)c1ccccc1 (stereo not given) | 0.8 | 13.9* | -5.2 | -31.2
O=C(COC(=O)CCOc1ccccc1)NCCc1ccccc1 | -2.0 | -1.4 | 10.6 | 4.0
COCCn1c(SCC(=O)NCc2ccc(F)cc2)nc2ccccc21 | -0.1 | 12.9* | 0.9 | -23.8
COc1ccc(N2C(=O)CCC(C(=O)N3CCCCC3)C2c2ccc(F)cc2)cc1 (stereo not given) | -4.0 | 4.8 | 16.7 | -0.6
O=[N+]([O-])c1ccc2[nH]ncc2c1 | -2.5 | 12.2* | 11.4 | -33.5
CC(=O)C1=C(O)C(=O)N(Cc2cccnc2)C1c1ccc(Cl)cc1Cl (stereo not given) | 0.1 | 11.7* | -0.8 | -38.5
Cc1noc(C)c1COC(=O)c1ccc2c(c1)S(=O)(=O)c1ccccc1C2=O | 7.1 | 10.0* | -39.3 | -33.8
CC(NC(=O)CN1C(=O)NC2(CCCC2)C1=O)c1ccc2ccccc2c1 (stereo not given) | -4.0 | -5.2 | 15.8 | 13.3
Cc1cccc(NS(=O)(=O)c2cccc3cccnc23)n1 | -0.1 | 13.4* | 0.3 | -40.0
CCC(C)NCCOCCOc1cc(C)c(Cl)c(C)c1 (stereo not given) | 0.8 | 11.5* | -3.8 | 4.0
N#Cc1ccccc1COC(=O)CCCC1=NS(=O)(=O)c2ccccc2N1 | 1.2 | 6.8 | -6.6 | 2.0
O=C(C1CCCN(CCCc2ccccc2)C1)N1CCCCCC1 (stereo not given) | 3.5 | -0.2 | -16.7 | 27.6
Cc1cc(C)c2c(c1)CC(C)(C)CC2=O | -1.8 | 9.2* | 9.3 | -37.9
O=C(COC(=O)c1cccnc1Cl)Nc1cccc(S(=O)(=O)N2CCOCC2)c1 | -2.5 | 11.8* | 13.2 | -42.1
Cc1cc(-n2c(SCC(=O)NCCC3=CCCCC3)nc3n[nH]c(C)c3c2=N)ccc1Cl | 29.1* | 31.1* | -150.8 | -47.0
Cc1onc(C(=O)N2CCN(c3ccccc3)CC2)c1[N+](=O)[O-] | -3.4 | 0.2 | 17.4 | 3.8
COC(=O)CCCC1=CC2=CC(=O)C(C)(OC(=O)c3cccs3)C(=O)C2=CN1CCCCO (stereo not given) | 3.6 | 12.3* | -19.9 | -22.9
COc1ccc2[nH]c3c(c2c1)CCN1C(=O)C(CC(=O)NCCC2=CCCCC2)C[C@H](C(=O)N2CCCCC2)[C@@]31CCc1ccccc1 (stereo not given in full) | -3.4 | 0.0 | 16.5 | 0.3
CCc1nnc(SCC(=O)Nc2ccc(NC(C)=O)cc2)n1-n1cccc1 | -2.0 | -3.0 | 13.7 | 7.8
CC(C)N(CC(=O)Nc1ccc(Cl)cc1C(F)(F)F)C(=O)CCl | 1.0 | 11.8* | -4.4 | -30.1
O=C(CSc1nc2cc(C(=O)O)ccc2c(=O)n1-c1ccc(F)cc1)Nc1ccc(F)c(F)c1F | -1.4 | 8.5 | 6.2 | -30.1
CCCc1nc(C)cc(N2CCN(c3ccccc3)CC2)n1 | -1.7 | 9.6* | 7.9 | -34.2
COc1cc(C2C=C(Nc3ccccc3)C(=O)N2c2ccccc2)ccc1O (stereo not given) | -0.2 | -5.4 | 1.5 | 14.4
O=C(O)c1ccc(CNS(=O)(=O)c2ccc3ccccc3c2)cc1 | -0.5 | 9.9* | 3.5 | -26.3
CC(C)(C)OC(=O)N1CCC(C(=O)Nc2cccc(C(=O)NC3CC3)c2)CC1 | -2.0 | 5.0 | 9.2 | -18.9
CCOC(=O)C1CCN(C(=O)c2cccc(S(=O)(=O)N3c4ccccc4CC3C)c2)CC1 (stereo not given) | -0.9 | 4.4 | 3.4 | 2.2

Bioassay records from PubChem.
